An excerpt weighted towards active compounds, which were near 3.2% of everything screened.
MsrA act = activators of bovine methionine sulfoxide reductase A | purified bovine MsrA, absorbance read-out | activation, % at 10.6 µM | 360,000 tested, 0.3% active; in the data active means activation above about 7.5%;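 further: 0% = vehicle and 100% = reference activator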
PG9 binder = small molecules binding HIV-1 gp120 antibody PG9 | TR-FRET gp120-PG9 antibody binding | 360,000 tested, 0.43% active | inhibition, % at 6.7 µM | AID 624416; in the data active means inhibition above about 8.5%
sPLA2-III inh = Inhibits HGIII-sPLA2 liposome hydrolysis, primary screen; 370,000 tested, 0.56% active; Q9NZ20; QFRET BODIPY PC-A2 liposome hydrolysis, fluorescence; inhibition, % at 12.2 µM;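 active means inhibition above mean plus 3 SD of compounds lying within the high and low control bounds, cut at about 19% in these data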;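 further: 0% = median of test compound wells and 100% = no enzyme DMSO wells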
Target sequence (Q9NZ20 whole entry, looked up): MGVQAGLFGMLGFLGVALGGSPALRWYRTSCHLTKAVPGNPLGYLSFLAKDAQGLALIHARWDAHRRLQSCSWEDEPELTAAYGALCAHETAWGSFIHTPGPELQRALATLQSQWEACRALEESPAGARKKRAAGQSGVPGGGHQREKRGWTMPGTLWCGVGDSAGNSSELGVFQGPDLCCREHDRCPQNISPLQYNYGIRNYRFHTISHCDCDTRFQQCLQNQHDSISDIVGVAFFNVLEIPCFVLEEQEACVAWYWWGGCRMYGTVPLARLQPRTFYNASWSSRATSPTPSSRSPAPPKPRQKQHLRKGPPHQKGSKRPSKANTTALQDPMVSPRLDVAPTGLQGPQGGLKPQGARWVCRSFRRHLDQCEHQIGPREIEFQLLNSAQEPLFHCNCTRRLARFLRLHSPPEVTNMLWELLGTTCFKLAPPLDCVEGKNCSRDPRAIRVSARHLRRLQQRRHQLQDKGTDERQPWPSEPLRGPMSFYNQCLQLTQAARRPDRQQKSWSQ
MsrA inhibitor = bovine MsrA inhibition | 360,000 tested, 0.75% active | purified bovine MsrA, absorbance read-out | inhibition, % at 15.5 µM | AID 651718; in the data active means inhibition above about 4.5%;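 further: 0% = vehicle wells with enzyme and 100% = reference inhibitor wells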
rCAG RNA binder = molecules binding r(CAG) RNA repeats. r(CAG) RNA repeat, TO-PRO-1 dye displacement fluorescence. 370,000 tested, 1.3% active. AID 651821. inhibition, % at 3 µM;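 active means inhibition above the plate cutoff, the mean of all test compounds on that plate plus 3 SD, cut at about 35% in these data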;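 further: 0% = DMSO alone and 100% = 100 µM mitoxantrone as full dye displacement; higher means more dye released from RNA so lower well fluorescence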
rCAG binder conf = r(CAG) RNA repeat binding, confirmation; shares compounds with rCAG RNA binder; TO-PRO-1 dye displacement fluorescence; inhibition, % at 3 µM; 4,300 tested, 70% active;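 active means inhibition above a per-plate cutoff, the mean inhibition of sample wells plus 3 SD, cut at about 35% in these data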;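 further: loss of TO-PRO-1 fluorescence as compound displaces dye from 1x1 AA loop RNA; 0% = DMSO only wells and 100% = 100 µM mitoxantrone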
dCAG dye counter = disrupts DNA CAG TO-PRO-1 complex, flagging rCAG hits; shares compounds with rCAG RNA binder; d(CAG) DNA oligo TO-PRO-1 dye displacement, fluorescence; inhibition, % at 3 µM; 4,300 tested, 94% active;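 active means inhibition above its plate's cutoff, the mean test-well inhibition plus 3 SD, cut at about 4.8% in these data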;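 further: 0% = DNA dye mix with DMSO and 100% = 100 µM mitoxantrone; hits displace the dye from DNA and so lower well fluorescence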
dCAG dye DR = disrupts DNA CAG TO-PRO-1 complex in dose response. 250 tested, 20% active. IC50, µM. AID 686960. DNA CAG/GTC duplex TO-PRO-1 dye displacement fluorescence. shares compounds with rCAG RNA binder; in the data active means IC50 below about 10 µM
An asterisk follows results filed as active; i = inactive; · = no result given.

SMILES	MsrA act	PG9 binder	sPLA2-III inh	MsrA inhibitor	rCAG RNA binder	rCAG binder conf	dCAG dye counter	others
COc1ccc(CN(C)S(=O)(=O)c2nnc(NC(=O)c3cccc(C)c3)s2)cc1OC	-4	2	-29	2	67*	53*	17*
Cc1cc(/C=C(\C#N)C(=O)NCc2ccco2)c(C)n1-c1cccnc1	-5	-1	-7	3	-4	·	·
O=C(O)CCC(=O)N1N=C(c2ccccc2)CC1c1ccc(Br)cc1 (stereo not given)	-1	1	-4	0	13	·	·
Cc1ccc2nc(N/C(=N/S(=O)(=O)c3cccs3)c3ccccc3Cl)sc2c1	-3	0	-51	2	71*	51*	19*
C=CCCC(=O)N1C[C@H]2CCN(C)[C@H]2C[C@H]1c1ccccc1Br	·	-2	-4	0	1	·	·
Cc1ccc(S(=O)(=O)Nc2ccc3c(c2)C(=O)c2ccccc2-3)cc1	-3	0	-29	0	37*	31	7.0*
Cc1ccc(C)c(-c2cc(C(=O)NNC(=S)NCC(C)C)c3ccccc3n2)c1	2	-2	3	1	45*	67*	24*	dCAG dye DR=>30
CCOC(=O)Nc1ccc2c(COC(=O)CN(C)S(=O)(=O)c3ccc(C)cc3)cc(=O)oc2c1	-7	4	-6	-1	2	·	·
O=C(O)c1cccc(NC(=S)N/N=C/c2ccccc2OCc2cccc(Br)c2)c1	-1	-4	-2	1	77*	79*	45*
CCN(CC)C(=O)CC[C@@H]1CC[C@]2(CCCN(S(=O)(=O)c3ccccc3)C2)O1	·	·	3	·	0	·	·
COC(=O)c1ccccc1NC(=O)c1cnc2sccn2c1=O	-2	1	4	1	0	·	·
O=C1S/C(=C\c2cccs2)C(=O)N1c1ccc(O)cc1	-5	0	-9	4	6	·	·
COc1cc(/C=C2\S/C(=N/S(=O)(=O)c3ccccc3)NC2=O)c([N+](=O)[O-])cc1OC	-1	-2	-31	3	77*	73*	33*	dCAG dye DR=6.6*
CCCCNC(=O)C[C@H]1C[C@@]2(C(=O)OC)C(=C[C@H](C3CCCC3)O[C@@H]2C)N(CCc2ccc(OC)c(OC)c2)C1=O	·	·	-2	·	3	·	·
C=CCN1[C@@H](Cc2ccccc2)COc2cccc(N3CCCC3)c2S1(=O)=O	·	·	16	·	10	·	·
CC1(C(=O)NS(=O)(=O)c2ccc(Cl)cc2)CCN1C(=O)Cc1cccc2ccccc12 (stereo not given)	-1	-3	-32	2	46*	31	7.6*
COc1ccc(OC)c(CN2C(=O)CSCCC2(C)c2nnnn2C2CCCC2)c1 (stereo not given)	·	·	5	·	1	·	·
COc1ccc(Cc2nnc(SCC(=O)Nc3cc(Cl)ccc3C)[nH]c2=O)cc1	-4	-1	-3	0	45*	36*	8.2*
O=C(O)c1cccc(N2C(=O)c3ccc(Oc4ccc(Cl)cc4)cc3C2=O)c1	-3	1	-7	-1	44*	42*	9.9*
O=[N+]([O-])c1cc(S(=O)(=O)Nc2cccc(C(F)(F)F)c2)ccc1-n1nnc2ccccc21	-4	-1	-71	0	78*	69*	33*
CC1(C(=O)NNC(=O)c2ccc(=O)oc2)CC1Br (stereo not given)	-4	-3	-10	1	43*	60*	24*	dCAG dye DR=9.9*
COc1cccc(Cn2cc(COC(=O)NCC(C)C)nn2)c1	·	·	-3	·	2	·	·
Cc1ccc(S(=O)(=O)N2[C@@H](c3ccc(Cl)cc3)C(C(=O)O)=CC[C@H]2c2ccc(C(C)C)cc2)cc1	-1	-1	-48	1	83*	89*	61*
CC(C)(C)c1ccc(OC(=O)Nc2ccc(O)c(C(=O)O)c2)cc1	-4	1	-21	-1	54*	37*	11*
CCOc1ccccc1N(C)S(=O)(=O)c1ccc2[nH]cc(C(=O)N(CCOC)CCOC)c(=O)c2c1	-3	3	-1	1	3	·	·
SMILES	MsrA act	PG9 binder	sPLA2-III inh	MsrA inhibitor	rCAG RNA binder	rCAG binder conf	dCAG dye counter	others
O=C(CSc1ccc2ccccc2c1)Nc1ccc(S(=O)(=O)Nc2nccs2)cc1	-1	-1	-106	-1	74*	71*	36*
CC(Oc1ccc(Br)cc1)C(=O)Nc1ccc(S(=O)(=O)Nc2nccs2)cc1 (stereo not given)	-3	-1	-55	1	52*	34	9.4*
O=C(Nc1ccc(Cl)cc1C(=O)N1CCCCC1)c1ccco1	-4	0	1	0	-2	·	·
Cc1ccccc1OCCCC(=O)Nc1ccc(S(=O)(=O)Nc2onc(C)c2C)cc1	-3	-5	-7	1	52*	34	9.4*
Cc1ccc(N2CC(C(=O)Nc3ccc(S(=O)(=O)Nc4nccs4)cc3)CC2=O)cc1C (stereo not given)	-10	-1	-50	0	48*	64*	19*
O=C(NCc1ccccc1)c1ccc2nc(-c3ccco3)c(-c3ccco3)nc2c1	-2	2	6	0	56*	56*	26*
COc1ccc(C(=O)Nc2cccc(/C=C(\CCC(=O)O)c3nc4ccccc4s3)c2)cc1	-5	-1	-23	4	62*	76*	38*
Cc1ccc(-c2csc(NC(=O)CSc3nc(C)cc(=O)[nH]3)n2)cc1	·	-1	-25	-1	56*	54*	19*
Cc1cc2nc[nH]c2cc1[N+](=O)[O-]	-1	-2	-2	0	1	·	·
Cc1nc2ccc(NC(=O)c3ccc(F)cc3F)cc2c(=O)[nH]1	·	·	1	·	1	·	·
CCOc1cc(C(c2c(C)[nH][nH]c2=O)c2c(C)[nH][nH]c2=O)ccc1OCc1ccc([N+](=O)[O-])cc1	0	0	-62	0	39*	42*	14*
CC1=NN(c2nc(-c3ccc(Cl)cc3)cs2)C(=O)C1	-4	-1	0	0	58*	73*	39*
Cc1c(Cc2ccccc2)c(=O)oc2c(C)c(OCC(=O)N[C@@H](Cc3ccccc3)C(=O)O)ccc12	-1	1	1	2	47*	70*	29*	dCAG dye DR=i
Cc1ccc(/C=C2\SC(=S)N(c3cccnc3)C2=O)o1	-7	-1	2	0	4	·	·
CC1=NN(c2ccc(C(=O)O)cc2)C(=O)/C1=C\c1ccc(OC(=O)c2cccs2)cc1	-4	-2	-1	1	45*	52*	18*
CCOC(=O)c1sc2nc3c(SCCC(=O)O)cc(C(=O)c4cc(OC)ccc4O)cn3c(=O)c2c1C	-5	0	0	-1	35*	68*	39*
